# Compounds with a hit are over-represented: about 19% of the library has one in this group of screens.
# TDP1 cell CPT – DT40-hTDP1 cell growth loss with CPT. Potency, µM (series often up to 46.2 µM), for the others: at the top dose activity change, negative = growth inhibition, most hits filed as inhibitors. 12% of 420,000 active. chicken DT40 Tdp1-/-;hTDP1 cells + 20 nM CPT, ATP luminescence, 48 h; further: potency means the concentration at half of the fitted maximal effect; on the % scale 0 is the no-effect control and ±100 the full control effect; nearly all actives have a fitted effect of over 55% in size
#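 Chicken DT40 Tdp1-/- cells complemented with human TDP1, 400 cells/well, exposed to compounds plus 20 nM camptothecin for at least 48 h at 37 C; viability read as ATP content by CellTiter-Glo luminescence.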
# DT40 TDP1 no CPT – qHTS for Inhibitors of human tyrosyl-DNA phosphodiesterase 1 (TDP1): qHTS in cells in absence of CPT; Potency, µM (doses to about 46.2 µM), without a hit: top-dose activity change, negative = growth inhibition, actives largely listed as inhibitors; 15% of 420,000 active; AID 686978, 2013; DT40 Tdp1-/- hTDP1 cells, no CPT, ATP luminescence, 48 h; further: potency means the concentration at half of the fitted maximal effect; on the % scale 0 is the no-effect control and ±100 the full control effect; nearly all actives have a fitted effect of over 55% in size
#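 Chicken DT40 Tdp1-/- cells complemented with human TDP1, screened without camptothecin (DMSO vehicle only), 400 cells/well. Compounds pin-transferred, cells incubated at 37 °C for at least 48 hr. Growth read as ATP-dependent luminescence (CellTiter-Glo, 30 min at RT).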
# Chronic BCR inh – blocks chronic active B-cell receptor signaling. ABC-DLBCL IkBa-CBG/CBR reporter, luminescence ratio, 4 h. Potency, µM (doses to about 46.1 µM), for inactives: at the top dose activity change, negative = inhibition, most hits filed as inhibitors. 0.05% of 340,000 active. AID 493014; active means well fitted inhibition curve with a large enough effect in the signal ratio, with a control signal flat, not every such curve was filed as active; inconclusive means small, poorly fitted or top-dose-only effect, or effect the other way, or a change in a side signal; the % refers to the signal ratio;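 further: potency means the concentration at half of the fitted maximal effect; plate controls were basal doxycycline-induced cells for no effect and cells given 10 µM MG132 for full effect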
#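 TMD8 ABC-DLBCL cells carrying doxycycline-inducible green luciferase fused to IkappaBalpha plus unfused red luciferase were exposed to compounds (up to 46 uM) for 4 hrs at 37C. Activity came from the overlap-corrected green/red luminescence ratio.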
# MCF10A rerep – inducers of DNA re-replication in MCF 10A breast cells; 2.9% of 350,000 active; MCF 10A DNA re-replication, Hoechst nuclear intensity, 48 h; Potency, µM (top dose mostly 46.1 µM), inactives show at the highest dose activity, positive = re-replication, most hits filed as activators; AID 624296; further: potency means the concentration at half of the fitted maximal effect; % of control where 0% means no effect; nearly all actives have a fitted effect of over 50% in size
# IL-1B inflam inh – blocks inflammasome-driven IL-1 beta release; THP-1 LPS/ATP IL-1B secretion, AlphaLISA, 16 h; hits give low values; activity change, % at 57.5 µM; 4.7% of 360,000 active; in the data active means activity change below about -50%; inconclusive means mostly about -30% to -49%; further: on the % scale 0 is the no-effect control and ±100 the full control effect
#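 Secreted IL-1B measured by AlphaLISA bead assay after 16 h compound exposure of THP-1 cells; compounds (final up to 57.5 uM) added 1 h before LPS (250 ng/mL) and ATP (1.25 mM) stimulation; lower signal means less secretion.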
# SW480 rereplic – DNA re-replication induction in SW480 cells; SW480 DNA re-replication, Hoechst DNA content imaging, 48 h; Potency, µM (doses to about 46.1 µM), inactives show at the highest dose re-replication activation, most hits filed as activators; 1.8% of 340,000 active; AID 624297; further: potency means the concentration at half of the fitted maximal effect; % of control where 0% means no effect; nearly all actives have a fitted effect of over 55% in size
#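 Cells (250 per well) received 23 nL compound or DMSO by pin tool and were kept 48 hr at 37 C, 5% CO2. Nuclei were then stained with Hoechst for 40 min and scanned for DNA content.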
# * hit, by the source's call; ? = inconclusive; . = no result given; [ ] = another dose, or the depositor's remark. Unless noted, the call rests on the fitted dose curve; in most records, active means well fitted curve in the direction sought with a large enough effect; inconclusive means small, poorly fitted or top-dose-only effect, or another doubt; inactive means no such curve, though single readings can be large; an effect the other way counts as inactive or inconclusive.
SMILES,TDP1 cell CPT,DT40 TDP1 no CPT,Chronic BCR inh,MCF10A rerep,IL-1B inflam inh,SW480 rereplic
CC(=O)N1CCCc2cc(S(=O)(=O)N(CCN(C)C)Cc3ccccc3)ccc21,2%,-16%,.,.,.,.
CCN(CC)S(=O)(=O)c1ccc(N2CCOCC2)c(NC(=O)c2nn(C)c(=O)c3ccccc23)c1,-11%,-1%,.,1%,1,2%
O=C(CNc1cc(S(=O)(=O)N2CCOCC2)ccc1NCC1CCCO1)Nc1cccc(F)c1 (centres undefined),-24%,-21%,-13%,4%,?,27%
COC(=O)c1ccccc1NC(=O)CCC(=O)N1CC(C)Oc2ccc(C)cc21 (centres undefined),15µM*,?,-3%,-4%,9,-10%
Cc1ccccc1Nc1c(-c2ccc(Cl)cc2)nc2c(C)cccn12,?,-25%,.,.,.,.
CCOC(=O)c1nc(S(C)(=O)=O)ncc1Cl,4.1µM*,3.7µM*,?,10%,-98*,?
COc1ccc2c(c1)CCc1cnc(-n3ncc(C(=O)NCCCN4CCOCC4)c3C)nc1-2,-2%[9.04 µM],?,.,.,.,.
COc1ccc(CCNC(=O)CSCc2ccc(Cl)cc2)cc1OC,?,?,0%,6%,-7,-1%
COc1ccccc1N1Cc2ccccc2C1,26µM*,16µM*,?,13%,19,0%
Cc1ccc(NC(=S)NC2CCN(Cc3ccccc3)CC2)c(C)c1,?,?,-2%,3%,-57*,2%
COc1ccc(NC(=O)CCc2c(C)nc3c(c2C)c(=O)n(C)c(=O)n3C)c(OC)c1,-9%,?,.,.,.,.
N#CCCn1cc(C=C(C#N)C#N)c(-c2ccc(-c3ccccc3)cc2)n1,?,?,-18%,?,10,?
CN(C(=O)CSc1nc2[nH]ncc2c(=O)[nH]1)c1ccccc1,-2%,3%,-1%,11%,31,0%
Cc1cccnc1C(NC(=O)C1CCN(Cc2ccc3ccccc3n2)CC1)c1ccc(Cl)cc1 (centres undefined),?,16µM*,.,.,?,.
O=C(CCc1ccc(F)c(F)c1)NC1CCCN(Cc2ccc(Cl)cc2)C1 (centres undefined),?,?,-1%,-2%,-78*,-2%
O=C(Nc1ccccc1)C(Cc1ccccc1)N1Cc2ccccc2C1=O (centres undefined),8%,-12%,.,.,.,.
O=C1OC(c2ccc(F)cc2)CC1CN1CCOCC1 (centres undefined),5.8µM*,10µM*,.,.,-11,.
O=C(CSC1=Nc2ccccc2C2=NC(CCC(=O)NC3CCCCC3)C(=O)N12)Nc1cccc(C(F)(F)F)c1 (centres undefined),?,23µM*,.,.,.,.
COc1ccc(C(=O)Nc2cc(-c3ccccc3)nn2-c2ccccc2F)cc1,23µM*,?,-3%,?,?,5%
COC(=O)CCCCCCCCCC[N+]1(C)CCCCC1,9%,-29%,2%,?,24,0%
CC(=O)Nc1ccc(NC(=O)CN(C)S(=O)(=O)c2ccc3c(c2)CCC(=O)N3)cc1,-1%,3%,-8%,9%,1,-11%
CC(C)CN1CCC2(CC1)CCN(C(=O)c1cccc(F)c1)CC2,-6%,-15%,.,.,.,.
COc1ccc(CC(=O)N2CCc3cc(OC)c(OC)cc3C2COc2cc(C)cc(C)c2)cc1OC (centres undefined),18µM*,18µM*,-1%,.,.,.
CCOC(=O)c1c(C)[nH]c(C)c1C(=O)COC(=O)c1ccc(Cl)c(S(=O)(=O)NCc2ccccc2)c1,21µM*,23µM*,-24%,?,78,18%
O=C(CN1C(=O)NC2(CCCC2)C1=O)OCc1c(F)cccc1Cl,-11%,-17%,5%,-32%,-1,-7%
SMILES,TDP1 cell CPT,DT40 TDP1 no CPT,Chronic BCR inh,MCF10A rerep,IL-1B inflam inh,SW480 rereplic
CC(C)c1cc(C(=O)N2CCCC(C(=O)c3ccc4ccccc4c3)C2)on1 (centres undefined),?,26µM*,?,?,-89*,1%
COc1cccc(N(CC(=O)N2CCC(C)CC2)S(=O)(=O)c2ccc(C)cc2)c1,21µM*,15µM*,.,.,.,.
COc1cccc(CNS(=O)(=O)c2ccc3c(c2)C(C)(C)C(=O)N3C)c1,2%,1%,5%,7%,39,-3%
CCOC(=O)C1=C(COC(=O)/C=C/c2ccc(OC)c(OC)c2)NC(=O)NC1C (centres undefined),-27%,?,-9%,0%,-3,3%
CCC(=O)N1CCc2cc(CNS(=O)(=O)c3ccccc3F)ccc21,-25%,3%,.,.,.,.
COc1cc(C(=O)OCC(=O)Nc2ccc(N3CCOCC3)cc2)ccc1OCC(C)C,-9%,?,0%,3%,27,?
N#Cc1c(N)nc(Sc2ccc(Cl)cc2)c(C#N)c1-c1ccccc1Cl,16µM*,15µM*,?,?,-96*,?
CCOC(=O)N1CCC(Nc2cc(C)nc3c(-c4ccccc4OC)c(C)nn23)CC1,5.8µM*,9.2µM*,9%,1%,-12,7%
CCn1ccnc1CN(C)Cc1cn(-c2ccccc2)nc1-c1ccc(OC)cc1F,?,?,?,13%,-74*,30%
COc1ccc(CCNC(=O)c2ccc(Cl)cc2)cc1,?,-8%,0%,3%,13,0%
O=C(N/N=C/c1cccc([N+](=O)[O-])c1)c1cc(-c2ccc3c(c2)OCO3)n[nH]1,-6%,-20%,0%,12µM*,2,-122%
